The structures appear in SMILES notation. Compounds without any hit were thinned out: in the full panel of roughly 83,000, 20% have a hit.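 Each cell line was grown in a 96-well plate and treated with one concentration of compound for 48 hours. Values below 10 were considered active.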 Values without a mark were called inactive. The source made the active and inactive calls.

In this experiment the test system is MDA-MB-468 breast. Put plainly: NCI-60 one-dose screen, 48 h (100 = growth as untreated, 0 = no growth, -100 = all killed). Particulars: 10 µM unless noted.
With `O=C1CC(c2ccc(O)c(O)c2)Oc2cc(O)c([C@@H]3O[C@H](CO)[C@@H](O)[C@H](O)[C@H]3O)c(O)c21` (stereo partly specified), the growth is 106%. On to `O=c1oc2ccc(I)cc2c(=O)n1-c1ccc(Cl)cc1F`, for which the growth was 0.339% (active). For the molecule `OC1OC(COC(c2ccccc2)(c2ccccc2)c2ccccc2)C(O)C(O)C1O` (stereo unspecified), the growth was 89.7%. With `COC(=O)C1(CC(C)=O)NC(=S)NC(=O)C1C#N` (stereo unspecified), the growth was 96%. Consider `CC(C)Sc1nc(Cl)c(C#N)c(-c2ccc(F)cc2)n1`, for which the growth is 98.9%. Under `CCCCOC(OCCCC)c1ccccc1` stands 104%.

In the case of `O=C1OCC2=C1C(c1ccncc1)c1cc3c(cc1N2CCO)OCO3` (stereo unspecified), the growth was 96.3%.

As to `Cc1ccc2c(n1)C(=O)C(Br)=C(CC(C)C)C2=O`, the growth was 91.1%. Consider `Cc1[nH]c(C2CC(c3ccc(C(F)(F)F)c(F)c3)=NN2C)c(C)c1C(=O)NCC(F)(F)F` (stereo unspecified), for which the growth was 81.6%.

For `O=c1ccc2nc(-c3ccccc3)nn(-c3ccccc3)c-2c1`, the growth is -81.6% (active). The figure for `COc1cc2c(cc1OC)C(=O)C(Br)CC2` (stereo unspecified) is 24.7%; for `Cc1cc(N2CCCCCC2)nc(NC2CCCC(Nc3ccnc4cc(Cl)ccc34)C2)n1` (stereo unspecified) it is -63.9% (active); for `O=C1OCC2=C1C(c1ccccc1)c1cc3c(cc1N2CCO)OCO3` (stereo unspecified) it is 9.26% (active). Under `CCOC(=O)c1nc(Nc2ccc(C(C)=O)cc2)sc1C` stands 96.9%; under `CS(=O)(=O)c1ccc(-n2cc(/C=C/C(=O)c3ccc(NC(=O)CO[N+](=O)[O-])cc3)c(-c3ccc(Cl)cc3)n2)cc1`, 94.1%. With `CCc1cc2c(cc1Cl)nc1c(=O)[nH]c(=O)nc-1n2CCOCC(C)C`, the growth is 43.8%. With `CCCCC(=O)OC1CCCCC1C` (stereo unspecified), the growth is 86.6%.

As to `COc1ccc(NC(=O)CCl)cc1`, the growth was 73.6%. Take `CC(=O)C1N=NCC1c1ccccc1` (stereo unspecified): the growth was 102%. Regarding `CCOc1ccc(Br)cc1/C=C(\C#N)c1ccc([N+](=O)[O-])cc1`, the growth was 51.7%. `C(=C\c1nccc2c1[nH]c1ccccc12)/c1ccccc1`: the growth is -54% (active). For `COc1cc(OC)cc(-c2cc(-c3c[nH]c4ccccc34)nc(-c3c[nH]c4ccccc34)c2C#N)c1`, the growth is 92.2%. For `Oc1ccc(/C=N/Nc2nc3ccccc3s2)c(O)c1`, the growth was 20.2%.

In the case of `CCOC(=O)C1=C(C)Nc2nc3ccccc3n2C1c1ccccc1` (stereo unspecified), the growth is 85.6%.

As for `c1ccc2c(c1)Oc1cccnc1-n1nccc1-2`, the growth is 94.7%.

Regarding `CC(=O)Oc1ccc(C23c4ccccc4C2(OC(C)=O)c2cc(OC(C)=O)ccc23)cc1` (stereo unspecified), the growth is 14.8%.
